# FMDV inh = High Throughput Screening for Foot and Mouth Disease Virus Antivirals | AID 1159524, 2015 | Potency, µM (doses to about 57.9 µM), without a hit: at the highest dose activity change, negative = inhibition, usual class: inhibitors | FMDV antiviral cell-based qHTS | 410,000 tested, 1.2% active; calls by dose curve; tested in HEK293T cells; also: read-out not given here; potency is read from the fitted curve at half-maximal effect; nearly all actives have a fitted effect of over 45% in size
# HCMV antiviral = qHTS Assay for inhibitors of the human cytomegalovirus (HCMV); HFF cells, HCMV-luciferase reporter, 72 h; stronger effect = lower value; activity change, negative = inhibition, % at 57.5 µM; 410,000 tested, 4.5% active; AID 1259415, 2018; in the data active = activity change below about -60%; inconclusive = no clear call, values can overlap the other calls; inactive = above about -39%
#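 Luciferase read-out from HCMV-luciferase-infected HFFs (MOI 1 PFU/cell) 72 h post infection at 37C; compounds added after 16 h cell attachment; activity normalized between buffer-only basal and Salinomycin (10uM) inhibitor controls.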
# LASV entry inh = qHTS for Inhibitors of binding or entry into cells for Lassa Virus | Lassa virus pseudotype entry inhibition, cell reporter | Potency, µM (series often up to 37.9 µM), for the others: top-dose activity change, negative = inhibition, actives largely listed as inhibitors | 300,000 tested, 1.2% active | AID 540256, 2011; calls by dose curve; tested in HEK293 cells; also: potency is read from the fitted curve at half-maximal effect; nearly all actives have a fitted effect of over 50% in size
# Marburg entry inh = qHTS for inhibitors of binding or entry into cells for Marburg Virus | 300,000 tested, 1.8% active | Marburg virus pseudotyped entry inhibition, cell reporter | AID 540276, 2011 | Potency, µM (doses to about 37.8 µM), inactives show at the top dose activity change, negative = inhibition, hits mostly inhibitors; calls by dose curve; tested in HEK293 cells; also: potency is read from the fitted curve at half-maximal effect
# * marks the source's active call; other numbers are inactive results; ? = inconclusive; . = no result given; [ ] = dose if it differs, or a comment. Compounds with a hit are over-represented: about 6.2% of the library has one in this group of screens. % is scaled to controls: 0 for no effect and ±100 for the full control effect.
SMILES,FMDV inh,HCMV antiviral,LASV entry inh,Marburg entry inh
CCS(=O)(=O)c1ncc(Cl)c(C(=O)Nc2ccc(C)cc2)n1,14µM*,-100*,?,7.9µM*
CNC(=O)c1cc(C(=O)c2ccc(Cl)cc2)c[nH]1,15%,85,11%[46.1 µM],21%[46.1 µM]
O=C1c2ccccc2C(=O)c2c1oc(C(F)(F)F)c2C(=O)c1ccccc1,-21%,-98*,?,?
Cc1cc(C)c(C)c(S(=O)(=O)NCc2ccncc2)c1C,20%,-68*,?,?
O=C1Nc2ccccc2/C1=C/c1cnc[nH]1,112%,?,11%,?
C=CC(=O)N1C/C(=C/c2ccccc2)C(=O)/C(=C\c2ccccc2)C1,7.9µM*,-97*,?,2.8µM*
COc1ccc(OCc2cccc(C(=O)NN)c2)cc1,8.9µM*,105,?,4.1µM*
CCc1ccc(OC)c(S(=O)(=O)Nc2ccccc2C)c1,.,5,6%,-3%
CCN(CC)c1nc(-c2ccccc2)nc2ccccc12,?,-63*,-9%,?
CCOc1cc(/C=N/NC(N)=O)cc(Br)c1OCC(=O)Nc1cccc2ccccc12,?,37,-21%,-17%
Cc1cccnc1NC(=O)c1ccccc1-c1ccccc1C(=O)Nc1ncccc1C,-4%,-7,7.3µM*,4%
N#CCSc1nc2c(sc(=S)n2Cc2ccco2)c(=O)n1-c1ccc(F)cc1,?,-107*,-10%,?
Cc1cccc(NC(=O)CSc2cc(C)c3ccccc3n2)c1,-26%,-74*,?,2.2µM*
COc1cc(/C=N/O)c(Br)cc1OCC(=O)Nc1ccccc1C,1%,7,19%,?
CCCCNC1=CC(=O)C(=O)c2ccccc21,35µM*,-35,?,16µM*
O=C(c1cc(-c2ccc(Br)cc2)n[nH]1)N1CCN(S(=O)(=O)c2ccc(Br)cc2)CC1,-16%,?,4%[46.1 µM],.
COC(=O)C1=C(c2ccc(OCc3ccccc3)cc2)C[C@@H]2CC[C@H]1N2C(=O)NCc1ccccc1OC,?,-27,.,.
CCCCNC(=S)N/N=C/c1cccc(OCC)c1O,-15%,-32,7%,-1%[46.1 µM]
COc1ccc(Cl)cc1NC(=O)c1nn(C)c2c1CS(=O)(=O)c1ccccc1-2,-6%,5,-6%[46.1 µM],.
CCN(CC)C(=O)CN1C(=O)c2cccc3cccc1c23,-3%,14,6%,2%
C#CCN(C[C@@H]1[C@@H](OC(=O)NCc2ccco2)[C@@H](OC(=O)NCc2ccco2)Cn2c(=O)n(CCCCCC)c(=O)n21)S(=O)(=O)c1ccc(C)cc1,28µM*,-74*,.,.
CCn1cc2nc(SCc3cc(C)ccc3C)n(Cc3ccc(OC)cc3)c(=O)c2n1,?,2,?,.
OCCN1CCN(CC(O)COc2ccc(C34CC5CC(CC(C5)C3)C4)cc2)CC1 (stereo not given),-17%,-96*,?,?
O=S(=O)([N-]c1nc2ccccc2nc1-[n+]1ccccc1)c1ccc(Cl)cc1,4%,-62*,1%,0%
CCCc1nn2c(=O)cc(COC(=O)c3cccc(NC(=O)COc4ccc(F)cc4)c3)nc2s1,-12%,-4,15%[46.1 µM],.
SMILES,FMDV inh,HCMV antiviral,LASV entry inh,Marburg entry inh
Cc1ccc(NC(=O)NCc2ccc3c(c2)OCO3)cc1,54%,47,7%,?
Cn1cc(C(=O)CCl)c2ccccc21,22µM*,-98*,?,16µM*
Cc1cc(NS(=O)(=O)c2ccccc2)n(-c2ccccc2)n1,-11%,-7,-10%,-9%
Cn1c(CNC(=O)CCNC(=O)c2cccc(F)c2)cc(=O)n(C)c1=O,-14%,0,.,.
CC12CCC(=O)C=C1CCC1C2CCC2(C)C(O)(C(=O)CO)CCC12O (stereo not given),-8%,-65*,-12%,-28%
CCCC(=O)Nc1ccc(NC(=O)c2ccccc2)nc1,-13%,29,?,?
CC1CCCC(C)N1/N=C/c1cccc(Br)c1 (stereo not given),18%,-22,15%,-2%
Cc1ccc(/C=C2/NC(=O)N(Cc3ccccc3)C2=O)s1,0%,57,?,2%
COc1ccc(S(=O)(=O)/N=C2/C=CC(=O)C(C)=C2C)cc1,-10%,.,-9%,?
Cc1ccccc1/C=N/Nc1nc2ccccc2[nH]1,20%,-10,?,-27%[46.1 µM]
C=CC(=O)N1C/C(=C/c2ccc(Cl)cc2)C(=O)/C(=C\c2ccc(Cl)cc2)C1,8.9µM*,-100*,2.2µM*,?
CC(C)NC(=O)NC(=O)COC(=O)c1ccccc1Oc1ccccc1,-11%,70,?,11µM*

# Screens deposited in PubChem by National Center for Advancing Translational Sciences (NCATS).
